PLK1 PBD inh: PLK1 (human) polo-box domain binding inhibition; Plk1 PBD binding of FITC phosphopeptide, fluorescence polarization; Potency, µM, actives largely listed as inhibitors; actives 2.8% (n = 360,000); AID 720504; further: series mostly up to about 57 µM; nearly all actives have a fitted effect of over 65% in size
PI5P4Ka inh: blocks human PI5P4K alpha kinase activity; P48426; PI5P4Kalpha enzyme, ADP-Glo luminescence, 60 min; active compounds read low; max response, %; actives 1.2% (n = 330,000); active means max response of -50% or lower; inconclusive means between -30% and -50%; inactive means -30% or higher; further: value at the top dose of about 77 µM
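Reactions run in 0.038 M HEPES pH 7.4, 0.28 mM EGTA, 0.1% CHAPS and 5% DMSO, with PI5P4Kalpha, substrate, compound and 5 microM ATP final, one hour at room temperature. Readout is ADP-Glo luminescence.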
Rango release inh: prevents RanGTP from dissociating the Rango-importin beta complex. AID 540253. actives 0.071% (n = 340,000). Potency, µM (series often up to 46.1 µM). Biochemical FRET Rango-importin beta, RanGTP-induced dissociation; calls by dose curve; further: nearly all actives have a fitted effect of over 45% in size
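FRET read at 45 min, room temperature: inhibitors block the CFP/YFP signal rise when RanGTP (0.6 uM Ran, 2 mM GTP, 0.2 uM RCC1) frees Rango (0.1 uM) from importin beta (0.25 uM). Pre-read after 5 min compound exposure flags interference.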
GCN5L2 inh: blocks human GCN5L2 histone acetyltransferase | Q92830 | GCN5L2 HAT assay, ThioGlo1 CoA-SH fluorescence | actives 0.21% (n = 390,000) | Potency, µM (titrated, usually from 58.9 µM), most hits filed as inhibitors | AID 504327
Target sequence (Q92830 whole entry, looked up): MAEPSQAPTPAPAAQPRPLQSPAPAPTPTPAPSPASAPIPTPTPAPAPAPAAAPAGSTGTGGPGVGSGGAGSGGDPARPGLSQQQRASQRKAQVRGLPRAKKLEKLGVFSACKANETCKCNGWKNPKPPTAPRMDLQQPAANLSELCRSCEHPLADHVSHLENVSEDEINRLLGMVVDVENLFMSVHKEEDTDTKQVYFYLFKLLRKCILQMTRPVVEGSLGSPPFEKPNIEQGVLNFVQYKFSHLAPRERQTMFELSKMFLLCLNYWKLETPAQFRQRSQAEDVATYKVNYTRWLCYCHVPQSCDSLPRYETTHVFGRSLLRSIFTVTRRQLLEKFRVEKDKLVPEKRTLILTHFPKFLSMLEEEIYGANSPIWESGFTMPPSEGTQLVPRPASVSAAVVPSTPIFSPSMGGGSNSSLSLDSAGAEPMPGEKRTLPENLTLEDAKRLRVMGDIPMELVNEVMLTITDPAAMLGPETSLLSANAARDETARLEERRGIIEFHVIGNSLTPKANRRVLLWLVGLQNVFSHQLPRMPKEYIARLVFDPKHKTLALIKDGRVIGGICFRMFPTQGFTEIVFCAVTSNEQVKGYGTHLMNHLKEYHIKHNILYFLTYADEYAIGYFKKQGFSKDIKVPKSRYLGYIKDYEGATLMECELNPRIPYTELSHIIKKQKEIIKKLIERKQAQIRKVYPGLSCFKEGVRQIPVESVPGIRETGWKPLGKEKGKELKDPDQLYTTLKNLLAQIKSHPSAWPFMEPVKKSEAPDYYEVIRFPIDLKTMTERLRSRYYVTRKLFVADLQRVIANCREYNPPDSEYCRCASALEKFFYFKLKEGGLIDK
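Free CoA generated was detected with ThioGlo1 (50uM) fluorescence at Ex340nm/Em540nm, read immediately and after 20 min at room temperature. Enzyme, 20 nM in HEPES pH 7.5 buffer, saw compounds 15 min before adding 75uM H3(1-25) peptide and 70uM acetyl-CoA.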
Rango complex inh: inhibitors of Rango-importin beta complex formation | AID 540263 | Potency, µM (highest dose often 92.2 µM) | Q14974 | actives 0.031% (n = 340,000) | Rango CFP/YFP FRET sensor + importin beta, 45 min; calls by dose curve; further: nearly all actives have a fitted effect of over 15% in size
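Inhibition scored from the CFP 486 nm/YFP 530 nm FRET ratio 45 min after adding 0.125 microM importin beta to 50 nM Rango biosensor preincubated 5 min with compound (room temperature, PBS with DTT, Tween-20, BSA). No-importin wells as positive control.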
VDR inhibitor: blocks the human vitamin D receptor; P11473; VDR-SRC2-3 peptide fluorescence polarization, 2 h; Potency, µM, most hits filed as inhibitors; actives 0.93% (n = 400,000)
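After 23 nl compound addition and a short centrifugation, plates sat for 2 hours at ambient temperature; polarization of fluorescence then indicated loss of VDR binding to peptide SRC2-3.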
VDR confirm: confirmation of human vitamin D receptor inhibitors | shares compounds with VDR inhibitor | VDR-coactivator inhibition assay, qHTS confirmation | Potency, µM, most hits filed as inhibitors | actives 89% (n = 840)
VDR FP: VDR (human) coactivator binding inhibition, fluorescein polarization; shares compounds with VDR inhibitor; VDR-coactivator binding, fluorescein fluorescence polarization; Potency, µM (highest dose often 57.1 µM), actives largely listed as inhibitors; actives 48% (n = 840)
VDR bla reporter: inhibits human VDR in beta-lactamase reporter cells; Potency, µM (titrated, usually from 46.1 µM), usual class: inhibitors; VDR beta-lactamase reporter cells, FRET ratio; cells co-treated with VDR agonist LG190178; shares compounds with VDR inhibitor; AID 602202; actives 23% (n = 840)
VDR viability: cell toxicity, VDR inhibitor hit counter-screen; actives 18% (n = 840); AID 602204; cytotoxicity counter-screen, cell viability, qHTS; Potency, µM (series often up to 48.3 µM), most hits filed as cytotoxic; shares compounds with VDR inhibitor; further: nearly all actives have a fitted effect of over 75% in size
Numbers stand for hits; . = inactive; ? = inconclusive; / = not tested or not shown. The list is not random: actives were taken first. Their share in the collection is about 3.6%. Unless noted, the call rests on the fitted dose curve; in most records, active means well fitted curve in the direction sought with a large enough effect; inconclusive means small, poorly fitted or top-dose-only effect, or another doubt; inactive means no such curve, though single readings can be large; an effect the other way counts as inactive or inconclusive.

SMILES	PLK1 PBD inh	PI5P4Ka inh	Rango release inh	GCN5L2 inh	Rango complex inh	VDR inhibitor	VDR confirm	VDR FP	VDR bla reporter	VDR viability
CC1=NN(C(N)=S)C(=O)C1N=Nc1c(C)cc(C)cc1C (stereo not drawn)	.	.	.	.	.	.	/	/	/	/
Nc1cc(S(=O)(=O)Nc2ccccc2Cl)ccc1N1CCCCC1	2.4µM	.	.	.	?	?	7.1	7.1µM	.	.
CCOC(=O)C1=C(Cc2ccc(OC)cc2)C(=O)c2ccccc2C1=O	12µM	/	?	.	?	7.9µM	0.71	?	23µM	?
O=[N+]([O-])c1cccc(C(=Nc2ccccc2)NO)c1	.	.	.	.	.	.	/	/	/	/
COC(=O)/C=c1/s/c(=C(/C#N)C(=O)N2CCCCC2)n(-c2ccccc2)c1=O	.	.	.	.	.	?	/	/	/	/
O=C(Nc1ccccc1N1CCCC1)c1cccc(-c2cc3ccccc3oc2=O)c1	.	.	.	.	.	.	/	/	/	/
CCOC(=O)CCS(=O)(=O)c1nc(-c2ccccc2)cc(C(F)(F)F)n1	?	.	.	.	.	44.7µM	5.97	10µM	?	?
CCCCNS(=O)(=O)CCNCc1ccc(OC)cc1	.	.	.	.	.	.	/	/	/	/
O=[N+]([O-])c1c(NCCCO)cc(Sc2ccc(Cl)cc2)c2nonc12	2.38µM	.	.	.	.	?	6.31	7.08µM	23.1µM	?
COc1cccc(CNC(=O)c2cc(C)nc3c2c(C)nn3-c2cccc(F)c2)c1	/	/	/	.	/	.	/	/	/	/
O=C(NC1(O)C(=O)c2ccccc2C1=O)c1c(Cl)cccc1Cl	.	.	.	.	.	?	4	4µM	.	.
NC(=O)c1ccc(N=C2C(=O)Nc3ccc([N+](=O)[O-])cc32)cc1	?	.	.	.	.	?	0.631	0.708µM	.	.
CC(=O)Nc1sc(N/N=C\c2ccccc2)nc1-c1cccs1	?	.	.	.	.	32µM	3.4	?	.	.
COc1ccc(NC(=O)CCS(=O)(=O)c2nc(-c3ccc4c(c3)OCO4)cc(C(F)(F)F)n2)c(OC)c1	/	/	/	.	/	?	/	/	/	/
CCCSc1ncc(Cl)c(C(=O)N2CCN(c3cccc(Cl)c3)CC2)n1	/	/	/	.	/	.	/	/	/	/
O=C1C(=O)N(C2CCN(S(=O)(=O)c3ccccc3)CC2)CCN1Cc1ccccc1	/	/	/	.	/	.	/	/	/	/
O=C(NC1(O)C(=O)c2ccccc2C1=O)c1ccccc1	.	.	.	.	.	?	1	1µM	.	.
COc1ccc(/C=C2\C(=O)OCc3cc(OC)c(OC)cc32)cc1OC	.	.	.	.	.	.	/	/	/	/
CC1(C)OC(=O)C2(Cc3ccc(Cl)cc3N3CCCCC32)C(=O)O1 (stereo not drawn)	/	/	/	/	/	.	/	/	/	/
O=C(CSc1nnc(COc2ccccc2)n1Cc1ccco1)NCc1ccco1	?	/	.	.	.	.	/	/	/	/
CCc1ccc(-n2nc3cc(C)c(N)cc3n2)cc1	?	.	?	.	?	?	7.1	13µM	.	.
COC(=O)[C@H](C)NC(=O)c1cc2c(cn1)[nH]c1ccccc12	1.34µM	?	.	.	.	22.4µM	3.36	?	.	.
NC(=O)CSc1nnc(-c2cccc(S(=O)(=O)N3CCCCC3)c2)o1	.	.	.	.	.	.	/	/	/	/

Source: PubChem (National Center for Advancing Translational Sciences (NCATS))
